{"source": "the supplement of paper PMC10498489", "note": "The whole screen tested about 2,300 compounds, of which about 330 (14%) showed activity. These entries were drawn from the full list. Values without a mark were called inactive.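 The calls were made as follows: active = median modified Z-score above 1.96; inactive = 1.96 or below.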"}
{"system": "HepG2 Srxn1-GFP reporter cells (+30 nM CDDO-Me)", "experiment": "Srxn1-GFP intensity median modified Z-score relative to plate median; higher = stronger NRF2 / oxidative stress reporter activation, active = hit call of the paper", "details": "10 µM; exposure time: 24h", "procedure,_shortened": "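Values give the median, over replicates, of the modified Z-score of GFP intensity on each plate. HepG2 Srxn1-GFP BAC reporter cells were co-treated for 24 h with an NRF2 activator at 30 nM and compound at 10 μM (≤0.1% DMSO) in three replicate plates, then analysed per cell for cytoplasmic GFP on confocal images with at least 100 cells. Scaling used 1.4826 × median absolute deviation.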"}
{"smiles": "O=C(Cc1c[nH]c2ccccc12)NCCc1c[nH]c2ccccc12", "Srxn1-GFP intensity median modified Z-score": 1.76}
{"smiles": "COc1cc(C)c2c(=O)c(-c3ccccc3)coc2c1", "note": "[euspeclibcmpd1711]", "Srxn1-GFP intensity median modified Z-score": 0.917}
{"smiles": "COc1cc(NS(C)(=O)=O)ccc1N=c1c2ccccc2[nH]c2ccccc12", "note": "[euspeclibcmpd557]", "Srxn1-GFP intensity median modified Z-score": -1.65}
{"smiles": "CN[C@@H]1[C@@H](O[C@H]2O[C@H](CO)[C@@H](N)[C@H](O)[C@H]2O)O[C@H]2C[C@@H](N)[C@H](O[C@H]3[C@H](O)[C@@H](O)[C@H](N)C[C@@H]3N)O[C@@H]2[C@@H]1O", "note": "[euspeclibcmpd2180]", "Srxn1-GFP intensity median modified Z-score": -0.708}
{"smiles": "Cc1nc2n(c(=O)c1CCN1CCC(c3noc4cc(F)ccc34)CC1)CCCC2", "note": "[euspeclibcmpd909]", "Srxn1-GFP intensity median modified Z-score": 0.484}
{"smiles": "CCn1cc(N(CC(C)C)S(=O)(=O)CCC2CCOCC2)cn1", "Srxn1-GFP intensity median modified Z-score": 1.44}
{"smiles": "CC(=O)OCC(CCn1cnc2c[nH]c(=N)nc21)COC(C)=O", "note": "[euspeclibcmpd712]", "Srxn1-GFP intensity median modified Z-score": 0.533}
{"smiles": "CC[C@H]1OC(=O)C(C)[C@@H](O[C@H]2C[C@@](C)(OC)[C@@H](O)[C@H](C)O2)[C@H](C)[C@@H](O[C@@H]2O[C@H](C)C[C@H](N(C)C)[C@H]2O)[C@](C)(O)C[C@@H](C)CN(C)[C@H](C)[C@@H](O)[C@]1(C)O", "note": "(stereo not given in full) [euspeclibcmpd690]", "Srxn1-GFP intensity median modified Z-score": 1.41}
{"smiles": "N=c1[nH]c(=N)c2nc(CNc3ccc(C(=O)NC(CCC(=O)O)C(=O)O)cc3)cnc2[nH]1", "note": "(stereo not given) [euspeclibcmpd911]", "Srxn1-GFP intensity median modified Z-score": "10 (active)"}
{"smiles": "COC(=O)/C(=C1\\OC(=O)C(c2ccccc2)C1=O)c1ccccc1", "note": "(stereo not given) [euspeclibcmpd1487]", "Srxn1-GFP intensity median modified Z-score": 1.05}
{"smiles": "Cc1c[nH]c(=NC(=O)C2C(=O)c3ccccc3S(=O)(=O)N2C)s1", "note": "(stereo not given) [euspeclibcmpd2190]", "Srxn1-GFP intensity median modified Z-score": -0.367}
{"smiles": "CC(=O)NC(CC(C)C)C(=O)O", "note": "(stereo not given) [euspeclibcmpd1070]", "Srxn1-GFP intensity median modified Z-score": -0.124}
{"smiles": "CCC1OC(=O)C(C)C(=O)C(C)[C@@H](OC2O[C@H](C)C[C@H](N(C)C)[C@H]2O)[C@](C)(OC)CC(C)C(=O)C(C)[C@@H]2N(CCCCn3cnc(-c4cccnc4)c3)C(=O)O[C@]12C", "note": "(stereo not given in full) [euspeclibcmpd733]", "Srxn1-GFP intensity median modified Z-score": -0.17}
{"smiles": "c1ccc2c(CC3=NCCN3)cccc2c1", "note": "[euspeclibcmpd204]", "Srxn1-GFP intensity median modified Z-score": -0.697}
{"smiles": "N=c1[nH]c(N)ccc1N=Nc1ccccc1", "note": "[euspeclibcmpd230]", "Srxn1-GFP intensity median modified Z-score": 0.85}
{"smiles": "CSc1nc2cc(Cl)c(Oc3cccc(Cl)c3Cl)cc2[nH]1", "note": "[euspeclibcmpd1225]", "Srxn1-GFP intensity median modified Z-score": "4.92 (active)"}
{"smiles": "O=C(N/N=C/c1ccc([N+](=O)[O-])o1)c1ccc(Br)cc1", "Srxn1-GFP intensity median modified Z-score": "4.87 (active)"}
{"smiles": "N=c1nc(-c2cc(Cl)ccc2Cl)[nH]c(=N)[nH]1", "note": "[euspeclibcmpd1188]", "Srxn1-GFP intensity median modified Z-score": 0.145}
{"smiles": "Oc1ccc(Cl)c2cccnc12", "note": "[euspeclibcmpd72]", "Srxn1-GFP intensity median modified Z-score": -1.02}
{"smiles": "C=CCOC(Cn1ccnc1)c1ccc(Cl)cc1Cl", "note": "(stereo not given) [euspeclibcmpd2390]", "Srxn1-GFP intensity median modified Z-score": "6.42 (active)"}
{"smiles": "COc1cc(C)c2c(c1C=O)Oc1c(c(C)c(O)c3c(O)oc(O)c13)OC2=O", "note": "[euspeclibcmpd1947]", "Srxn1-GFP intensity median modified Z-score": 0.6}
{"smiles": "Cc1cc(=NS(=O)(=O)c2ccc(N)cc2)[nH]o1", "note": "[euspeclibcmpd278]", "Srxn1-GFP intensity median modified Z-score": -0.427}
{"smiles": "O=C(C=Cc1ccccc1)c1ccc(O)cc1O", "note": "[euspeclibcmpd1990]", "Srxn1-GFP intensity median modified Z-score": "2.48 (active)"}
{"smiles": "N=c1[nH]c(=NC2CC2)c2ncn(C3C=C[C@@H](CO)C3)c2[nH]1", "note": "(stereo not given in full) [euspeclibcmpd479]", "Srxn1-GFP intensity median modified Z-score": -0.254}
{"smiles": "CC=C(C1=CC(=O)C(OC)=CC1=O)c1ccc(O)cc1", "note": "[euspeclibcmpd1636]", "Srxn1-GFP intensity median modified Z-score": 0.385}
{"smiles": "Cc1onc(-c2ccccc2)c1C(=O)NC1C(=O)N2C1SC(C)(C)C2C(=O)O", "note": "(stereo not given) [euspeclibcmpd2397]", "Srxn1-GFP intensity median modified Z-score": -0.382}
{"smiles": "Cc1cccc(N(C)C(=S)Oc2ccc3ccccc3c2)c1", "note": "[euspeclibcmpd299]", "Srxn1-GFP intensity median modified Z-score": "8.23 (active)"}
{"smiles": "COc1cc(OC)c2c(=O)c(-c3ccc4c(c3)OCO4)coc2c1", "note": "[euspeclibcmpd1964]", "Srxn1-GFP intensity median modified Z-score": 0.515}
{"smiles": "Cc1c(C(=O)O)sc(S(=O)(=O)N2CCN(C(=O)CC3CCCC3)CC2)c1C(=O)O", "Srxn1-GFP intensity median modified Z-score": 0.344}
{"smiles": "CC1C(=NO)C[C@@H]2C[C@H]1C2(C)C", "note": "(stereo not given in full) [euspeclibcmpd1398]", "Srxn1-GFP intensity median modified Z-score": -0.67}
{"smiles": "NC(C(=O)C(=O)O)C(O)O", "note": "(stereo not given) [euspeclibcmpd1337]", "Srxn1-GFP intensity median modified Z-score": -0.207}
{"smiles": "CC(=O)OCC(=O)[C@@]1(O)[C@H](OC(C)=O)CC2C3CC=C4CC(=O)C=C[C@]4(C)[C@@]3(F)[C@@H](O)C[C@@]21C", "note": "(stereo not given in full) [euspeclibcmpd1284]", "Srxn1-GFP intensity median modified Z-score": -0.169}
{"smiles": "CN(C)CCCN1c2ccccc2Sc2ccccc21", "note": "[euspeclibcmpd252]", "Srxn1-GFP intensity median modified Z-score": 0.744}
{"smiles": "COC(=O)C[C@H]1C2(C)CC34OC5(C)O[C@@]6([C@H](OC(C)=O)C(OC(C)=O)[C@]7(C)C(C(C(=O)C(C)C)C(=O)O[C@H]7c7ccoc7)[C@@]6(O5)[C@H](OC(C)=O)[C@@]3(O)C2OC(=O)C(C)C)[C@]14C", "note": "(stereo not given in full) [euspeclibcmpd1593]", "Srxn1-GFP intensity median modified Z-score": 0.648}
{"smiles": "C#C[C@]1(O)CCC2C3CCC4=Cc5oncc5C[C@]4(C)C3CC[C@@]21C", "note": "(stereo not given in full) [euspeclibcmpd81]", "Srxn1-GFP intensity median modified Z-score": -0.371}
{"smiles": "C=CC[C@]1(O)CCC2C3=C(C=C[C@@]21C)C1=C(CC3)CC(=O)CC1", "note": "(stereo not given in full) [euspeclibcmpd848]", "Srxn1-GFP intensity median modified Z-score": 0.704}
{"smiles": "Cc1cc(C(C)(C)CC(C)(C)C)ccc1OCCOCC[N+](C)(C)Cc1ccccc1", "note": "[euspeclibcmpd556]", "Srxn1-GFP intensity median modified Z-score": "24 (active)"}
{"smiles": "CC(=CC(=O)OCCCCCCCCC(=O)O)C[C@@H]1OC[C@H](C[C@@H]2O[C@H]2[C@@H](C)[C@H](C)O)[C@@H](O)[C@H]1O", "note": "[euspeclibcmpd851]", "Srxn1-GFP intensity median modified Z-score": 0.838}
{"smiles": "COCCCOc1cc(C[C@@H](C[C@H](N)[C@@H](O)CC(C(=O)NCC(C)(C)C(N)=O)C(C)C)C(C)C)ccc1OC", "note": "(stereo not given in full) [euspeclibcmpd873]", "Srxn1-GFP intensity median modified Z-score": 0.194}
{"smiles": "CN(C)CC/C=C1/c2ccccc2COc2ccccc21", "note": "[euspeclibcmpd104]", "Srxn1-GFP intensity median modified Z-score": 1.4}
{"smiles": "CCC1(CC)C(=O)CC=NC1=O", "note": "[euspeclibcmpd1119]", "Srxn1-GFP intensity median modified Z-score": -0.354}
{"smiles": "CCOC(=O)OC(C)OC(=O)C1N2C(=O)C(NC(=O)C(N)c3ccccc3)C2SC1(C)C", "note": "(stereo not given) [euspeclibcmpd983]", "Srxn1-GFP intensity median modified Z-score": 0.627}
{"smiles": "CCOC(=O)c1c(C)cc(O)c(C=O)c1O", "note": "[euspeclibcmpd1571]", "Srxn1-GFP intensity median modified Z-score": -0.398}
{"smiles": "C=c1cc(O)c2c(O)c3c(O)c(=C)cc(O)c3c(O)c2c1O", "note": "[euspeclibcmpd2077]", "Srxn1-GFP intensity median modified Z-score": -0.258}
{"smiles": "CC(C(=O)O)c1ccc2c(c1)[nH]c1ccc(Cl)cc12", "note": "(stereo not given) [euspeclibcmpd425]", "Srxn1-GFP intensity median modified Z-score": 0.027}
